The results in this text go back to the supplement of paper PMC13380429.

Assay [1] concerns Vero E6 infected with SARS-CoV-2. The experiment in a line: morphology score (similarity to uninfected cells); higher = more like uninfected cells. Conditions: 24 h.
For assay [2] the test system is unchanged. The experiment in a line: SARS-CoV-2 infection rate relative to infected DMSO; higher = more infection, active = 60 or less. Conditions: 24 h.

In assay [1], `CC(=O)OC[C@H]1O[C@@H]([S-])[C@H](OC(C)=O)[C@@H](OC(C)=O)[C@@H]1OC(C)=O.CCP(CC)CC.[Au+]` [auranofin] (0.833333 µM) displayed a morphology score of 0.3. For the same compound, the SARS-CoV-2 infection rate in assay [2] was 79% (inactive).
Turning to `O=C(C=Cc1ccccc1)NC(NC(=S)Nc1ccc(Cl)cc1)C(Cl)(Cl)Cl` (stereo not given) (10 µM), the morphology score in assay [1] is -0.143. Besides, the SARS-CoV-2 infection rate in assay [2] was 106% (inactive).
With `O=C(O)CCCc1c[nH]c2ccccc12` [3-indolebutyric-acid] (10 µM), in assay [1], the morphology score was determined as 0.123. The SARS-CoV-2 infection rate in assay [2] is 114% (inactive).
Compound `COC1CCN(c2cccc(-c3cc(NC(C)=O)nc(-n4nc(C)cc4C)n3)n2)CC1` (10 µM) registered a morphology score in assay [1] of -0.0121. Besides, the SARS-CoV-2 infection rate in assay [2] was 104% (inactive).
For the compound `CC(C)(C)Sc1c(CC(C)(C)C(=O)O)n(Cc2ccc(Cl)cc2)c2ccc(OCc3ccc4ccccc4n3)cc12` [quiflapon] (10 µM), in assay [1], the morphology score was -0.04. Further, the SARS-CoV-2 infection rate in assay [2] was 106% (inactive).
Consider `Cc1cc(C)c2nc(-c3ccccn3)cc(C(=O)Nc3ccc(S(=O)(=O)Nc4onc(C)c4C)cc3)c2c1` (10 µM), for which the morphology score in assay [1] was -0.319. Moreover, in assay [2], the SARS-CoV-2 infection rate was 97% (inactive).
Compound `Cc1cc(OCC(=O)O)cc(C)c1Cc1ccc(O)c(C(C)C)c1` [sobetirome] (10 µM) returned a morphology score in assay [1] of 0.0763. In addition, in assay [2], the SARS-CoV-2 infection rate was 103% (inactive).
Regarding `S=P(N1CC1)(N1CC1)N1CC1` [thiotepa] (10 µM), the morphology score in assay [1] was 0.127. Also, the SARS-CoV-2 infection rate in assay [2] is 96% (inactive).
As for `CC(C)(C)c1ccc(/C=C/C(=O)Nc2ccc3c(c2)OCCO3)cc1` (10 µM), the morphology score in assay [1] is -0.068. In assay [2], the SARS-CoV-2 infection rate is 110% (inactive).
In assay [1], `COC1(C[S@@+]([O-])c2ccccc2)CCN(CCc2c[nH]c3ccc(F)cc23)CC1` (10 µM) gave a morphology score of -0.00604. For the same compound, the SARS-CoV-2 infection rate in assay [2] was 102% (inactive).
